CYP2C19 inhib: blocks human cytochrome P450 2C19; CYP2C19 Supersomes, luciferin-H EGE luminescence, 30 min; inhibition, % at 5 µM; actives 21% (n = 96,000); AID 778;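 active means CYP2C19 inhibition above a set limit at 5 µM in the primary screen, cut at about 50% in these data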
Target sequence (P33261 whole entry, looked up): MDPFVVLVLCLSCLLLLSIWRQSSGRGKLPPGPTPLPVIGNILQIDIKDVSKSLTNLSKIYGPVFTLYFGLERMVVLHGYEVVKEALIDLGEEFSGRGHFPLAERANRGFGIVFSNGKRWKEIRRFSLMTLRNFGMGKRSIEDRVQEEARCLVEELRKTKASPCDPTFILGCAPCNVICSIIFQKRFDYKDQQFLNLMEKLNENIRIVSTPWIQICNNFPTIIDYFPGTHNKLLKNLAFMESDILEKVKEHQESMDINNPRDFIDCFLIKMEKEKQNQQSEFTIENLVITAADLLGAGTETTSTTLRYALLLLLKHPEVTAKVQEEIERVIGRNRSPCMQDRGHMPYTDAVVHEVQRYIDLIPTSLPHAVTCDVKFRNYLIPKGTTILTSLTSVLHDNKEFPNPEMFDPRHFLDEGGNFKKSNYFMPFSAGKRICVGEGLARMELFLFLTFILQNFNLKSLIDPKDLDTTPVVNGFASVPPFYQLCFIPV
CYP2C9 activ: activators of human CYP2C9. actives 1.4% (n = 96,000). AID 1024. recombinant CYP2C9, luciferin-H conversion, luminescence; active compounds read high; factor 1 = untreated enzyme, 0 = blocked. P11712. activation factor at 5 µM;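 active means activation factor of 2 or more for CYP2C9 at a 5 µM dose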
CYP2C9 inh: human CYP2C9 inhibition; P11712; CYP2C9 Supersomes, luciferin-H conversion, luminescence; inhibition, % at 5 µM; actives 20% (n = 96,000);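 active means blocking of liver enzyme CYP2C9 beyond about 50% at 5 µM, limit read from the data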
MRP resist rev: compounds reversing MRP-mediated drug resistance | actives 0.04% (n = 85,000) | differential viability (reversal), % at 10 µM | H69AR cells + 2 uM doxorubicin, CellTiter-Glo, 72 h;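 active means viability drop by adding the cancer drug above about 55%, with treated viability meeting a 40% cutoff, limit read from the data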;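 further: larger differential means the compound sensitizes cells more to doxorubicin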
CYP2C19 act: activators of human cytochrome P450 2C19; P33261; recombinant CYP2C19, luciferin-H EGE luminescence; active compounds read high; 0 = fully inhibited enzyme, 1 = untreated enzyme; activation factor at 5 µM; 96,000 tested, under 10 active;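 active means activation factor of at least 2 at 5 µM in the primary screen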
MRP1 act: activates MRP-1. H69AR cells + doxorubicin, viability rescue, CellTiter-Glo. viability increase, % at 10 µM. actives 0.61% (n = 140,000);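 active means viability gain under doxorubicin at or above a set limit, the compound median plus 3 SD, cut at about 4.7% in these data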;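 further: MRP-1 overexpressing cells given doxorubicin 25 µM after compound pretreatment; 18-22 h compound pretreatment then 72 h with doxorubicin before readout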
Large screens that a line does not name were inactive. A selection: hits, their analogues and other compounds. The true share with any hit is near 21%.

COc1ccc(CCN2C(=O)C(Oc3ccccc3)C2c2ccc3c(c2)OCO3)cc1 (configuration not stated)	none (no result: CYP2C19 inhib, CYP2C9 activ, CYP2C9 inh, MRP resist rev, CYP2C19 act)
COc1cccc(N(C(=O)c2ccco2)C(C(=O)NC2CCCC2)c2ccc(N(C)C)cc2)c1 (configuration not stated)	none
O=C1CN(C(=O)COC(=O)c2cccc(OCc3ccccc3)c2)c2ccccc2N1	none (no result: CYP2C19 inhib, CYP2C9 activ, CYP2C9 inh, MRP resist rev, CYP2C19 act)
CC1CCC(NC(=O)c2ccc(/C=C3\Oc4ccccc4N(C)C3=O)cc2)CC1 (configuration not stated)	none (no result: CYP2C19 inhib, CYP2C9 activ, CYP2C9 inh, MRP resist rev, CYP2C19 act)
CC(C)NC(=O)c1onc(CSc2ccc(F)c(F)c2)c1C(=O)O	CYP2C9 inh 76.2 (no result: MRP resist rev)
NC(=O)CC1NC(=O)c2ccccc21 (configuration not stated)	none
O=C1N=C(N2CCC(Cc3ccccc3)CC2)S/C1=C/c1cn[nH]c1-c1ccccc1	CYP2C9 inh 60 (no result: MRP resist rev)
COc1ccc(C(C(=O)NC2CCCCC2)N(Cc2ccco2)C(=O)CNC(=O)c2ccco2)cc1 (configuration not stated)	none (no result: CYP2C19 inhib, CYP2C9 activ, CYP2C9 inh, CYP2C19 act)
Cc1nc(N)c(C#N)c(-c2cccnc2)c1C	CYP2C9 activ 2
COC(=O)c1ccc(CSc2nnnn2-c2ccc(C)cc2C)o1	CYP2C19 inhib 90, CYP2C9 inh 86
Cc1ccc(NC2=NCC(=O)N2C2CCCC2)c(C)c1	none (no result: CYP2C19 inhib, CYP2C9 activ, CYP2C9 inh, CYP2C19 act)
Cc1ccc(NC(=O)CSc2nnc(-c3cccs3)o2)cc1S(=O)(=O)N1CCCCC1	none (no result: CYP2C19 inhib, CYP2C9 activ, CYP2C9 inh, MRP resist rev, CYP2C19 act)
Cc1ccc(S(=O)(=O)N2CCCC(C(=O)NCc3cccnc3)C2)cc1Cl (configuration not stated)	CYP2C19 inhib 86
CCc1cc(SC#N)cc(CC)c1NC(=O)CCl	none (no result: CYP2C19 inhib, CYP2C9 activ, CYP2C9 inh, MRP resist rev, CYP2C19 act)
Cc1ccc(C(=O)N2CCN(c3ccc(C(F)(F)F)cn3)CC2)cc1	none
CN(Cc1ccccc1)S(=O)(=O)c1ccc(Cl)c(C(=O)NCc2ccc3c(c2)OCO3)c1	none (no result: CYP2C19 inhib, CYP2C9 activ, CYP2C9 inh, MRP resist rev, CYP2C19 act)
Cc1ccc(N=Cc2nc(-c3ccco3)oc2O)cc1	CYP2C9 inh 56
CCOC(=O)c1ccc(NC(=O)CCC2COc3ccccc3O2)cc1 (configuration not stated)	CYP2C9 inh 68.8
COc1ccc(-c2csc(/C(C#N)=C(\O)CSc3nccn3C)n2)cc1OC	CYP2C9 inh 69
O=C(NC(c1ccc(Cl)cc1)c1c(O)ccc2ccccc12)c1ccccc1 (configuration not stated)	none (no result: CYP2C19 inhib, CYP2C9 activ, CYP2C9 inh, MRP resist rev, CYP2C19 act)
CCN(CC)CC(C)OC(=O)COc1ccc(OC)cc1 (configuration not stated)	none (no result: CYP2C19 inhib, CYP2C9 activ, CYP2C9 inh, CYP2C19 act)
CC(C)CC(=O)Nc1ccc(-c2nc3ccccc3c(=O)[nH]2)cc1	none (no result: CYP2C19 inhib, CYP2C9 activ, CYP2C9 inh, MRP resist rev, CYP2C19 act)
Cc1oc2nc(SCC(=O)NC3CCCCC3)nc(N)c2c1C	none (no result: CYP2C19 inhib, CYP2C9 activ, CYP2C9 inh, CYP2C19 act, MRP1 act)
Cc1cc(C)n(-c2ccc(C(=O)OCC(=O)Nc3ccc(S(=O)(=O)N4CCOCC4)cc3)cc2)n1	CYP2C19 inhib 88, CYP2C9 inh 71
CC(C)[C@@H](C(=O)OCC(=O)Nc1ccc2c(c1)OCO2)N1C(=O)c2ccccc2C1=O	CYP2C19 inhib 58.3 (no result: MRP resist rev)
O=C(CCn1cnc2ccccc2c1=O)Nc1ccc(S(=O)(=O)N2CCCC2)cc1	none
Cc1ccc2c(c1)c1cccc3c1n2CCN3CCC(N)=O	CYP2C9 inh 74
CCCCCSc1nnc(-c2cc(Br)ccc2N)c(=O)[nH]1	CYP2C9 inh 60.0
CCOC(=O)c1cnc(SCc2nc(N)nc(Nc3ccccc3OC)n2)nc1N	CYP2C9 inh 60
O=C(CCCc1cccs1)Nc1nc(-c2ccc(F)cc2)cs1	none (no result: CYP2C19 inhib, CYP2C9 activ, CYP2C9 inh, MRP resist rev, CYP2C19 act)
O=C(c1ccc2c(c1)OCO2)N1CCN(c2ccc(F)cc2)CC1	CYP2C19 inhib 84
Cc1nc2ccc(NC(=O)c3ccc(Cl)c(NC(=O)c4cccs4)c3)cc2s1	CYP2C9 inh 53.9
O=S(=O)(c1ccc2c(c1)OCCO2)N1CCN(Cc2ccc3c(c2)OCO3)CC1	CYP2C19 inhib 94, CYP2C9 inh 89
CCOc1ccc2nc(NC(=O)CN3CCC(n4nnc5cc(F)ccc54)CC3)sc2c1	CYP2C19 inhib 80, CYP2C9 inh 86
CCc1cc2c3c(c1)C1(C(=O)N3C(C)(C)CC2C)C(C#N)=C(N)N2C(=C1C#N)Nc1ccccc12 (configuration not stated)	none (no result: CYP2C19 inhib, CYP2C9 activ, CYP2C9 inh, MRP resist rev, CYP2C19 act)
COc1ccccc1N1C(=O)C2ON(c3ccccc3)C(c3ccc(N(C)C)cc3)C2C1=O (configuration not stated)	none (no result: CYP2C19 inhib, CYP2C9 activ, CYP2C9 inh, CYP2C19 act)

High-throughput results deposited in PubChem BioAssay by several laboratories.
